Results reported in PubChem BioAssay AID687016 (The Scripps Research Institute Molecular Screening Center, 2013).
Values joined by “and” are separate entries in the source; they are usually repeats but may differ in a detail not shown here. Equal values may be shown once. Hit rate of the full screen: of about 370,000 compounds, about 2,800 (0.76%) were called active. No stated cut-off is given here; in the data, active means inhibition above about 21%; inactive means the rest. Only a selection was taken, and actives are over-represented in it overall.

Target: E3 ubiquitin-protein ligase UHRF1 (Homo sapiens) (UniProt Q96T88)
Sequence (Q96T88 whole entry, looked up, the tested form may be a part): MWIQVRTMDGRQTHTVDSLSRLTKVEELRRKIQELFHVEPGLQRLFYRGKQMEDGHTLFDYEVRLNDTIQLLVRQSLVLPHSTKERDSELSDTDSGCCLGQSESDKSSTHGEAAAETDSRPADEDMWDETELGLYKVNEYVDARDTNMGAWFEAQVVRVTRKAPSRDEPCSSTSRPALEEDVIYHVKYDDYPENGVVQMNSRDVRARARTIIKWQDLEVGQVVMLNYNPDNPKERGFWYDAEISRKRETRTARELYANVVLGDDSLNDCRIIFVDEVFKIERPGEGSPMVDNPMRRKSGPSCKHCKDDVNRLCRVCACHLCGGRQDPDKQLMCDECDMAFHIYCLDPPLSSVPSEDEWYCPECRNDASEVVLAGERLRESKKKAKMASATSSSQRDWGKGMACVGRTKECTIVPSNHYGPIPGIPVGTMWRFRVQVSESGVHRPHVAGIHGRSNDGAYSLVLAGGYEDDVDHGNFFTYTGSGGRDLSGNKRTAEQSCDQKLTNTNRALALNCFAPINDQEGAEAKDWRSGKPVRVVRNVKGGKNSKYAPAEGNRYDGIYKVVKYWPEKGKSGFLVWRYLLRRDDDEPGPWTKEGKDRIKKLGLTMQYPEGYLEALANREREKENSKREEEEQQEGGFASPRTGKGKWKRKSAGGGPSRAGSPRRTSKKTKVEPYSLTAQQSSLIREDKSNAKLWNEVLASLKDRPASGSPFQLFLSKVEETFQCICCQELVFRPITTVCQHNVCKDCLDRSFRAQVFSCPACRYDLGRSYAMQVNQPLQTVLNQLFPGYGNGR
Experiment: blockers of UHRF1 binding to methyl-oligo – biochemical, TR-FRET, human UHRF1, single concentration, counter-screen for MBD2 inhibitor project, primary screen (AID 687016);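 further: UHRF1 SRA domain binding a hemimethylated CpG hairpin DNA probe; 0% = median of test compound wells and 100% = reference inhibitor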
Settings: UHRF1 binding to methylated oligo, at 4.4 µM, stronger effect = higher value

| SMILES | inhibition |
| --- | --- |
| CCCCNC(=O)C[C@H]1C[C@@]2(C(=O)OC)C(=C[C@H](COCc3ccccc3)O[C@@H]2C)N(Cc2ccc(Cl)cc2Cl)C1=O | 1.55% (inactive) |
| CN(C)S(=O)(=O)c1cccc(C(=O)N/N=C\c2ccco2)c1 | -2.24% (inactive) |
| C=CCN1C(=O)[C@@H](CC(=O)NCCCOCCCC)[C@]2(C(=O)OCC)CCCCC/C=C/12 | -0.5% (inactive) |
| Cc1c(NC(=S)Nc2ccccc2)c(=O)n(-c2ccccc2)n1C | -4.22% (inactive) |
| COC(=O)c1ccc(CNC(=O)C2CCC(=O)N(Cc3cccc(F)c3)C2)cc1 (centres undefined) | 0.28% (inactive) |
| COC(=O)c1ccccc1-n1cc(COC(=O)NCCc2ccccc2)nn1 | 0.82% (inactive) |
| Cc1ccccc1CN1CCCCC(NC(=O)Nc2ccccc2F)C1=O (centres undefined) | -1.71% (inactive) |
| Cc1cccc(N2CCN(Cc3c(C)n(C)n(-c4ccccc4)c3=O)CC2)c1C | -0.95% (inactive) |
| CCOc1ccc(NC(=O)c2ccc(NC(=O)CN3C(=O)C(=O)N(CC(C)C)C3=O)cc2)cc1 | 3.55% (inactive) |
| C=CCN1[C@@H](Cc2ccccc2)COc2cccc(N3CCSCC3)c2S1(=O)=O | -0.98% (inactive) |
| CC[C@@H](CCC(=O)N(c1ccccc1)c1ccccc1)C1CC1 | 1.36% (inactive) |
| CCN(CC)CCOc1ccc2c(c1)C(=NNC(=O)c1ccccn1)c1cc(OCCN(CC)CC)ccc1-2 | 105% (active) |
| C[N+](C)(C)CCNC(=O)c1c[nH]c2ccccc12 | 21.1% (active) |
| COc1ccc(CCNc2nc(-c3cccc(NC(C)=O)c3)cs2)cc1OC | 63% (active) |
| Cc1cc(Br)cn2c(Cc3ccccc3C(F)(F)F)c(C3CCCCC3)nc12 | 11.3% (inactive) |
| COC(=O)C1CN(Cc2cn(Cc3ccc(F)cc3)nn2)CCS(=O)(=O)N1Cc1ccc(Cl)cc1 (centres undefined) | 2.82% (inactive) |
| C=C1c2c(Cl)ccc(O)c2C(O)=C2C(=O)[C@]3(O)C(O)=C(C(N)=O)C(=O)[C@@H](N(C)C)[C@@H]3[C@@H](O)C12 (some centres undefined) | 58.9% (active) |
| CC(C)c1ccc(NC2CCCN(C(=O)c3ccncc3)C2)cc1 (centres undefined) | 1.9% (inactive) |
| O=C(CSc1nc2c(c(=O)[nH]1)CCCC2)N1CCCCC1 | 4.3% (inactive) |
| COC(=O)C1CN(Cc2ccc(F)cc2)CCS(=O)(=O)N1Cc1ccc(Cl)cc1 (centres undefined) | 2.67% (inactive) |
| CCCCOCCCNC(=O)C[C@H]1C[C@@]2(C(=O)OC)C(=C[C@H](COCc3ccccc3)O[C@@H]2C)N(Cc2cccc3ccccc23)C1=O | -3.11% (inactive) |
| CC(C)C(=O)Nc1cccc(NC(=O)c2ccc([N+](=O)[O-])cc2Cl)c1 | 23.4% (active) |
| COc1ccccc1NC(=O)C1CCCN1S(=O)(=O)c1ccc(Cl)cc1 (centres undefined) | -0.35% (inactive) |
| Cc1sc2ncn(CC(=O)NCCN(C)C)c(=O)c2c1S(=O)(=O)N1CCC(C)CC1 | -1.58% (inactive) |
| Cc1noc(C)c1NC(=O)Nc1ccc2c(c1)C(=O)N([C@H](C)CO)C[C@H](C)[C@@H](CN(C)C(=O)Nc1ccccc1)O2 | 22.9% (active) |
| CCN(C(=O)[C@@H](C1CC1)[C@@H](O)c1ccc2ccccc2c1)c1ccccc1 | -2.68% (inactive) |
| C=CCN1C(=O)[C@H](CC(=O)NCCCN2CCCC2=O)[C@@]2(C(=O)OCC)CCCC=C12 | 1.86% (inactive) |

| SMILES | inhibition |
| --- | --- |
| CCN(CC)CCNC(=O)Cn1cnc2sc(C)c(S(=O)(=O)N3CCOCC3)c2c1=O | 6.01% (inactive) |
| CCCC1(C(=O)OC)NC(c2ccco2)C2C(=O)N(C)C(=O)C21 (centres undefined) | 26.9% (active) |
| O=C1NC(=O)C(c2ccc(Cl)cc2)N1 (centres undefined) | 2.25% (inactive) |
| O=C(O)c1ccc(NN=CC2=C(N3CCOCC3)/C(=C/c3ccccc3)CC2)cc1 | 22.5% (active) |
| Cc1cc(C)nc(NC(=S)N2CCN(c3ccc(C(F)(F)F)cn3)CC2)c1 | -0.11% (inactive) |
| COc1cccc(N2CCN(CC(=O)N(C)Cc3ccc(F)cc3)CC2)c1 | -0.26% (inactive) |
| CC(Cc1cccs1)N(Cc1ccc(Cl)cc1)C(=O)c1ccncc1 (centres undefined) | 26.1% (active) |
| C=CCN(Cc1ccc2c(c1)OCO2)C(C#CC1CC1)C(C)(C)C (centres undefined) | 1.41% (inactive) |
| CCOc1ccc(Oc2c(Cl)cnn(-c3ccc(C)cc3)c2=O)cc1 | 0.41% (inactive) |
| CCC(C)C(CO)NC(=O)/C=C/[C@H]1O[C@@H](n2cnc3c(NC(=O)c4ccccc4)ncnc32)[C@H](O)[C@@H]1O (some centres undefined) | 19.7% (inactive) |
| COc1ccccc1Cc1c(-c2ccc(Cl)cc2)nc2ccc(Cl)cn12 | -0.13% (inactive) |
| CCOc1ccc(NC(=O)COc2ccc(S(=O)(=O)N3CCCC3)cc2)cc1 | 1.66% (inactive) |
| O=C(C1CCN(S(=O)(=O)c2ccccc2)CC1)N1CCN(C2CCCCC2)CC1 | -0.54% (inactive) |
| C=CCN1C(=O)[C@H](CC(=O)N2CCN(C(=O)OCC)CC2)[C@@]2(C(=O)OCC)CCCC=C12 | -2.61% (inactive) |
| Cc1ccc(C(=O)C2CCN(CC(=O)NCCC(C)C)CC2)cc1 | 9.98% (inactive) |
| O=C(/C=C/[C@H]1O[C@@H](n2cnc3c(NC(=O)c4ccccc4)ncnc32)[C@H](O)[C@@H]1O)NCc1ccccc1 | 23% (active) |
| CCOc1cc2[nH]c(=S)n(CCCN3CCCC3=O)c(=O)c2cc1OCC | -0.84% (inactive) |
| CN(CCOc1ccc(CC2SC(=O)NC2=O)cc1)c1ccccn1 (centres undefined) | 0.45% (inactive) and -0.75% (inactive) |
| Cc1ccnc(-n2sc3ccccc3c2=O)n1 | 21.5% (active) |
| Cc1c(CN2CCC(C)CC2)c(=O)n(-c2ccccc2)n1C | 2.11% (inactive) |
| CCOC(=O)[C@]12CCCCC/C=C\1N(Cc1ccc(OC)cc1)C(=O)[C@H]2CC(=O)N1CCOCC1 | -3.09% (inactive) |
| COc1ccc(C#CCNCc2ccc(OC)cc2OC)cc1 | -1.17% (inactive) |
| O=C1CC[C@@H](COc2ccc3[nH]cc(-c4ccccc4)c3c2-c2ccccc2)N1 | -0.59% (inactive) |
| Cc1ccc(S(=O)(=O)n2cnc3ccccc32)c(C)c1 | 8.08% (inactive) |
| CC(C)CNS(=O)(=O)CC1NCCc2ccccc21 (centres undefined) | 1.66% (inactive) |
| Cc1ccc(Cn2nnc3c(=O)n(CC(=O)N4CCCCC4)cnc32)cc1 | 0.43% (inactive) |
| CN1C[C@]2(C=C3CCCCC3n3c(=O)n(-c4ccccc4)c(=O)n32)N=C1NC(=O)c1ccccc1 (some centres undefined) | -2.02% (inactive) |

| SMILES | inhibition |
| --- | --- |
| COc1ccc(Cn2c(=O)oc3ccccc32)cc1 | -0.71% (inactive) |
| O=C(COC(=O)c1ccccc1C(=O)N1CCN(c2ccccc2)CC1)NCc1ccccc1 | -3.11% (inactive) |
| CCCC1=Nc2cc(C(=O)NCc3ccco3)ccc2Sc2ccccc21 | 0.66% (inactive) |
| Cc1ccccc1CS(=O)(=O)Cc1ccc(C(=O)Nc2ccc(Cl)cc2)o1 | 0.04% (inactive) |
| Cc1ccc(CN2CCCCC(NC(=O)C3CCCCC3)C2=O)cc1 (centres undefined) | -1.14% (inactive) |
| Cc1ccc(-n2c(SCC(=O)Nc3ccc(S(=O)(=O)Nc4nccs4)cc3)nnc2-c2ccccn2)cc1 | 2.8% (inactive) |
| O=C(OCC(=O)N1CCN(c2ccccc2)CC1)c1ccc([N+](=O)[O-])s1 | -3.28% (inactive) |
| CN(C)CCNC(=O)c1ccc(Cl)c2cc3ccccc3nc12 | 30.7% (active) |
| COC(=O)c1c(-c2ccc(C)cc2)csc1N | 28.4% (active) |
| CCC(=O)OCCCN1C(=O)CCC12CCC(c1ccccc1)CC2 (centres undefined) | -3.69% (inactive) |
| COC(=O)[C@]12C[C@H](CC(=O)NCc3ccccc3)C(=O)N(CCC3=CCCCC3)C1=C[C@H](C(C)C)O[C@@H]2C1CC1 | 3.6% (inactive) |
| COc1ccc(C(=O)N2CCC(C(=O)Nc3cccc(C)c3)CC2)cc1OC | -2.09% (inactive) |
| O=C(Cn1cnc2ccccc21)N/N=C/c1ccco1 | -2.46% (inactive) |
| CN(C)[C@H]1CCN(c2cccc3c2S(=O)(=O)N2CC[C@H](C2)O3)C1 | -0.6% (inactive) |
| O=C(Cc1cccs1)NCc1cccc(C(F)(F)F)c1 | 2.41% (inactive) |
| Nc1[nH]c(/C=C2/CCCCC2n2[nH]c(=O)n(-c3ccccc3)c2=O)c(Cc2ccccc2)[n+]1Cc1ccccc1 (centres undefined) | 15.8% (inactive) |
| COc1cccc(/C=C2\CC3(OC(C)=O)CCCN2C3)c1 (centres undefined) | -1.67% (inactive) |
| Clc1ccc(-n2c(COc3ccccc3)nnc2SCc2nc3ccccc3[nH]2)cc1 | -1.31% (inactive) |
| COCCN(C(=O)c1ccco1)c1nnc(-c2ccc(OC)cc2)s1 | -1.02% (inactive) |
| CC(C)(C)C(=O)CN1C2=NCCN2c2ccccc21 | 0.42% (inactive) |
| COC(=O)C[C@@H]1CC[C@@H]2[C@@H](COc3ccc(NC(=O)Nc4ccc(F)c(F)c4)cc3C(=O)N2C)O1 | 0.81% (inactive) |
| CCCCOc1ccc(C(=O)NCc2ccco2)cc1 | 25% (active) |
| CC(=O)O[C@@]1(C(C)=O)CCC2[C@H]3C=C(C)C4=CC(=O)CC[C@@]4(C)C3CC[C@]21C (some centres undefined) | 2.53% (inactive) |
| Cc1ccc(-n2c(SCC(=O)Nc3cccc4ccccc34)nnc2-c2ccco2)cc1 | -0.24% (inactive) |
| Cc1ccc(CN2CC(C(=O)N3CCN(S(=O)(=O)c4ccccc4)CC3)CC2=O)cc1 (centres undefined) | 9.15% (inactive) |
